# Assay outcomes deposited in PubChem BioAssay by several laboratories.
# Rows were chosen to be rich in hits. Some 2.4% of all compounds tested hit in one or more screens of this group.
# MCL1 BIM primary = disrupts human MCL1 binding to BIM-BH3 peptide. Q07820. GST-MCL1 / FITC-Bim-BH3 fluorescence polarization. inhibition, % at 10.9 µM. hit rate 0.68% among 320,000;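 active = inhibition above the mean inhibition of all tested compounds plus 3 SD, set per campaign, cut at about 40% in these data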;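 note: higher means more loss of mP so more displacement of Bim peptide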
# Target sequence (Q07820 whole entry, looked up): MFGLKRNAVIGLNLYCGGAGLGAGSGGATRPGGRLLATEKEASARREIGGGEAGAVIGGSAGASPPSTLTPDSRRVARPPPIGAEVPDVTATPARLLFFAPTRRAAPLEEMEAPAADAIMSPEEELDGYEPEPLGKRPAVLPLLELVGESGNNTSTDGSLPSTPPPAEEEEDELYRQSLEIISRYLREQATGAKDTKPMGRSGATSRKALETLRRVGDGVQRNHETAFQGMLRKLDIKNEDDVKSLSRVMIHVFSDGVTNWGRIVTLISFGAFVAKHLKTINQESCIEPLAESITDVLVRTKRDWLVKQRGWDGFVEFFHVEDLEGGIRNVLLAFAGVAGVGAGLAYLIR
# TNF death inh = inhibitors of TNF-alpha induced necroptosis in Jurkat FADD-/- cells | Jurkat FADD-/- TNF necroptosis rescue, ATP luminescence, 24 h; 0 = TNF only, 100 = no-TNF cells | activation (protection from cell death), % at 10 µM | hit rate 0.068% among 220,000 | AID 463075;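 active = activation, meaning protection from cell death, of at least 50% relative to plate controls; inactive = activation below 50%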;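 note: necroptosis triggered by 40 ng/mL TNF-alpha added together with compound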
# Mcl-1 Bim block = inhibitors of Bim-Mcl-1 interaction, human; inhibition, % at 10 µM; hit rate 0.1% among 190,000; Bead-based flow cytometry, Bim peptide-Mcl-1 binding; Q07820; AID 1009; in the data active = inhibition above about 40%
# Mcl1 Bid PPI = disrupts binding of human Mcl-1 to Bid peptide; TR-FRET Mcl-1/Bid-Dy647 peptide binding, 1536-well; inhibition, % at 21.7 µM; hit rate 0.97% among 220,000;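 active = compounds that cut the binding signal by more than half at the single screening dose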;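 note: His-tagged Mcl-1 with europium anti-His antibody binding Bid BH3 peptide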
# L929 necroptosis = L929 zVAD cell death inhibition; L929 zVAD necroptosis rescue, ATP luminescence, 24 h; with zVAD 60 µM; viability rescue, % at 10 µM; hit rate 0.38% among 220,000;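 active = activation, scaled between plate controls, above about 75%, limit read from the data; inactive = activation under that limit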
# Mcl1-Noxa inh = disrupts binding of human Mcl-1 to Noxa peptide | Q07820 | TR-FRET Mcl-1/Noxa peptide binding, 2 h | inhibition, % at 21.7 µM | hit rate 1.5% among 220,000;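 active = compounds that cut the protein-peptide binding signal by more than 50% relative to plate controls in a single-dose test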;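 note: His-tagged Mcl-1 with rhodamine Noxa BH3 peptide and terbium anti-His antibody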
# BCLXL inh confirm = Bcl-xL (human) inhibition, MCL1 counter-screen confirmation; shares compounds with MCL1 BIM primary; GST-Bcl-xL / FITC-Bim BH3 peptide FP binding; inhibition, % at 10.9 µM; hit rate 54% among 1,700;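 active = inhibition above a cutoff equal to the mean inhibition of all tested compounds plus 3 SD, cut at about 30% in these data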
# Target sequence (Q07817 whole entry, looked up): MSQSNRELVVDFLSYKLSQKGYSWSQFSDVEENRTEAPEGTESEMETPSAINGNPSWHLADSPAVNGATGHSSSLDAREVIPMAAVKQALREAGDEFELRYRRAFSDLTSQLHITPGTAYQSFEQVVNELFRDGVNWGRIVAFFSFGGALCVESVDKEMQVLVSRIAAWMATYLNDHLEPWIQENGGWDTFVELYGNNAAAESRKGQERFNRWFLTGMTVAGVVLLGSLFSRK
# MCL1 BIM confirm = confirmation of human MCL1 and BIM-BH3 interaction inhibitors | shares compounds with MCL1 BIM primary | GST-MCL1 / FITC-Bim-BH3 fluorescence polarization | inhibition, % at 10.9 µM | hit rate 61% among 1,700;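 active = inhibition above the average of all tested compounds plus 3 SD, cut at about 40% in these data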
# Hits are given with their value; . = inactive; / = not tested or not shown; + = active, no number.
SMILES,MCL1 BIM primary,TNF death inh,Mcl-1 Bim block,Mcl1 Bid PPI,L929 necroptosis,Mcl1-Noxa inh,BCLXL inh confirm,MCL1 BIM confirm
Cc1ccc(NC(=O)CCc2c(C)nc3ncnn3c2C)cc1,.,.,.,.,.,.,/,/
O=C(COC(=O)c1ccc(Br)cc1)NCc1ccccc1,.,.,.,.,.,.,/,/
NC(=O)C1CCN(C(=O)c2cccc(S(=O)(=O)N3CCc4ccccc4C3)c2)CC1,.,.,.,.,.,.,/,/
CCCCn1c(=O)[nH]c2nc3cc(N)ccc3nc2c1=O,+,.,.,.,.,.,+,+
CCOc1ccc(N=C2NC(=O)S/C2=C\c2ccc(N(C)C)cc2)cc1,80,.,.,.,.,.,96,113
O=C(NC(=S)Nc1ccccc1N1CCOCC1)c1cccs1,.,.,.,.,.,.,/,/
CN(C(=S)NC(=O)c1ccccc1)c1c(N)n(Cc2ccccc2)c(=O)[nH]c1=O,.,.,/,.,.,.,/,/
CN1C(=O)N(C)c2cccc3cccc1c23,.,/,/,/,/,/,/,/
CCOC(=O)c1ccccc1NC(=O)N1CCn2c(C)ccc2C1CC (stereo not given),63,.,.,.,.,.,35,.
O=C1NC(=S)N/C1=C/c1cc2c(cc1[N+](=O)[O-])OCO2,67,/,/,/,/,/,.,.
COc1ccc(F)cc1S(=O)(=O)NCC(c1ccco1)N1CCc2ccccc2C1 (stereo not given),.,/,/,/,/,/,/,/
Nc1c(C(=O)N/N=C/c2cccnc2)oc2nc(-c3ccccc3)cc(-c3ccco3)c12,.,.,/,.,.,.,/,/
Cc1ccc(NC(=O)/C(C#N)=C(\N)C(Cl)(Cl)Cl)nc1,70,.,.,.,.,.,171,185
O=C1/C(=C\c2ccco2)SC(=S)N1c1ccc(O)cc1,.,.,.,.,.,.,/,/
COc1ccccc1/C=c1\sc2nc(-c3ccco3)nn2c1=O,60,.,.,.,.,74,.,52
COc1ccccc1NCCC(=O)O,.,.,/,.,.,.,/,/
COc1ccccc1C(=O)N1CCN(CCNC(=O)C(=O)Nc2ccc(Br)c(C)c2)CC1,.,/,/,/,/,/,/,/
CCN1CCc2c(sc(NC(=O)Nc3ccc(Cl)c(Cl)c3)c2C(N)=O)C1,87,.,.,.,.,.,54,56
Cc1ccc(S(=O)(=O)NCc2ccccc2)cc1C(=O)NCC1CCCO1 (stereo not given),.,/,/,/,/,/,/,/
CN1CCC(=O)N([C@H](CN=[N+]=[N-])Cc2ccccc2)CC1,.,/,/,/,/,/,/,/
Cc1ccnc(NC(=O)C(C)N2C(=O)c3ccccc3S2(=O)=O)c1 (stereo not given),.,/,/,/,/,/,/,/
CN(CC(=O)Nc1ccccc1Cl)C(=O)COC(=O)C1CC1,.,/,/,/,/,/,/,/
O=c1cc(-c2ccc(O)c(O)c2)oc2c1ccc1ccccc12,45,/,/,/,/,/,.,45
COC(=O)C1=C(C(=O)OC)C(c2ccccc2O)c2sc(=O)[nH]c2S1 (stereo not given),54,.,.,.,.,56,.,54
COc1ccc(C)cc1NC(=O)CN1C(=O)COc2ccc(C)cc21,.,/,/,/,/,/,/,/
SMILES,MCL1 BIM primary,TNF death inh,Mcl-1 Bim block,Mcl1 Bid PPI,L929 necroptosis,Mcl1-Noxa inh,BCLXL inh confirm,MCL1 BIM confirm
CCOC(=O)CSc1nc(N2CCOCC2)c2c(c1C#N)CC(C)(C)N(C)C2,55.7,.,.,.,.,.,.,.
CCc1noc(C)c1C(=O)NNC(=O)COc1ccc(C)c(C)c1,.,/,/,/,/,/,/,/
COc1cccc(C2c3[nH]c4ccccc4c3C[C@H]3C(=O)N(CCCO)CC(=O)N23)c1OC (stereo not given in full),.,/,/,/,/,/,/,/
Nc1ccc(C(=O)N/N=C/c2c[nH]c3ccccc23)cc1,.,/,/,/,/,/,/,/
CC1(C)Oc2ccc(C(=O)NC3CCCC3)cc2N(CC(=O)NC2CCCCC2)C1=O,54,.,.,.,.,.,.,.
CCC(=O)Oc1ccc2c(c1)O/C(=C\c1ccco1)C2=O,118,.,/,.,.,.,47,76
N#Cc1c(SCC(=O)Nc2nc3ccc(Br)cc3s2)sc2c(O)cc(=O)[nH]c12,48,/,/,/,/,/,.,54
N#Cc1c(=O)c2nc(NCc3ccccc3)ncc2n2ccccc12,53.0,.,.,.,.,.,32.4,43.1
O=C(NC12CC3CC(CC(C3)C1)C2)c1cnccn1,53,.,.,.,.,.,.,40
COc1ccc(C(=O)Oc2c(OC)cc(C(=S)N3CCOCC3)cc2OC)cc1OC,.,/,/,/,/,/,/,/
CCOc1cc(-c2cc(-c3ccc(C)cc3)nc(N)c2C#N)ccc1O,.,.,.,.,.,.,/,/
CC(C)(C)OC(=O)N1CCC(CNC(=O)Nc2ccccc2)CC1,.,.,/,.,.,.,/,/
COc1cc(/C=C/C(=O)CC(=O)/C=C/c2ccc(O)c(OC)c2)ccc1O,57.4,.,.,.,.,51.2,.,.
CC(=O)Oc1ccc2c(c1)Oc1cc(OC(C)=O)ccc1C21OC(=O)c2ccccc21,+,.,/,.,.,.,154,186
CCOc1ccc(CNC(=S)N/N=C/c2cccnc2)cc1,.,.,.,.,.,.,/,/
O=C(CCc1ccc(S(=O)(=O)N2CCOCC2)cc1)N/N=C/c1ccc(O)c(O)c1O,46,.,.,.,.,73,.,59
CN(C)c1ccc2nc3c(=O)[nH]c(=O)nc-3n(CC(O)C(O)C(O)CO)c2c1 (stereo not given),+,/,/,/,/,/,150.0,173.6
Cc1ccc(-c2csc3ncn(CC#N)c(=O)c23)cc1C,59,/,/,/,/,/,.,41
CN(C)c1ccc(O)c2c1CC1CC3[C@@H](N(C)C)C(=O)C(C(N)=O)=C(O)[C@]3(O)C(=O)C1=C2O (stereo not given in full),61,.,.,.,.,.,.,67
Cc1cccn2c(=O)c3cc(C#N)c(=NC(=O)c4ccncc4)n(CCCOC(C)C)c3nc12,87.4,.,.,.,.,.,42.8,48.3
COc1cc(CCC(=O)Nc2nnc(-c3cccnc3)s2)cc(OC)c1OC,.,.,.,.,.,.,/,/
Cc1cc(C(=O)COc2cccc3cccnc23)c(C)n1C,177,.,.,.,.,.,.,.
O=[N+]([O-])c1nn(-c2ccc3c(c2)OCCO3)n(O)c1=NCc1ccc(F)cc1Cl,67.4,.,.,.,.,.,.,.
O=Cc1c(Sc2ccccn2)nc2ccccn2c1=O,63,.,.,.,.,.,.,.
Nc1c(C(=O)N/N=C/c2cccnc2)oc2nc(-c3ccco3)cc(-c3ccco3)c12,61,.,/,.,.,.,.,.
N#Cc1cc2c(=O)n3ccccc3nc2n(Cc2ccco2)c1=NC(=O)c1ccco1,75.2,.,.,.,.,.,.,.
CC(C)CNC(=O)NC(=O)COc1ncnc2sccc12,54,.,.,.,.,.,.,.
O=C1CCCC2=C1C(c1ccc(O)c(O)c1)Nc1ccc3ccccc3c12 (stereo not given),.,/,/,/,/,/,/,/
O=C1NC(=S)S/C1=C/c1ccc(OC(=O)c2ccco2)cc1,.,/,/,/,/,/,/,/
